D1 antagonist = Antagonist of Human D 1 Dopamine Receptor: qHTS | AID 504652, 2011 | D(1A) dopamine receptor (Homo sapiens), P21728 | activity change, negative = inhibition, % at 10 µM | hit rate 3.2% among 360,000 | HEK293 TREx D1 cells, calcium flux, dopamine EC80; active compounds read low; in the data active means activity change below about -30%; further: on the % scale 0 is the no-effect control and ±100 the full control effect
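Allosteric or orthosteric antagonism assessed as attenuation of the calcium response to EC80 dopamine, added 180 s after compound, in induced HEK293 Trex D1 cells loaded with no-wash calcium dye.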
D1 agonist = Allosteric Agonists of the Human D1 Dopamine Receptor: qHTS | activation, % at 2 µM | HEK293 T-REx D1 cells, calcium flux, agonist mode | hit rate 1% among 360,000 | D(1A) dopamine receptor (Homo sapiens), P21728; further: 0% is about no effect
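Agonism was scored from calcium flux recorded over 180 s (1 read/s) after pintool compound addition, following a 10-cycle baseline. Cells were inducible force-coupled HEK293 TREx D1, plated overnight at 30 C and loaded with no-wash calcium dye.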
TRHR agonist = qHTS for Small Molecule Agonists and Allosteric Enhancers of Human TRH Receptor: Primary Screen for Agonists; Thyrotropin-releasing hormone receptor (Homo sapiens), P34981; TRHR cells, calcium flux fluo-8, FDSS agonist mode; activation, % at 2 µM; hit rate 0.18% among 360,000; further: 0% is about no effect
Target sequence (P34981 whole entry, looked up): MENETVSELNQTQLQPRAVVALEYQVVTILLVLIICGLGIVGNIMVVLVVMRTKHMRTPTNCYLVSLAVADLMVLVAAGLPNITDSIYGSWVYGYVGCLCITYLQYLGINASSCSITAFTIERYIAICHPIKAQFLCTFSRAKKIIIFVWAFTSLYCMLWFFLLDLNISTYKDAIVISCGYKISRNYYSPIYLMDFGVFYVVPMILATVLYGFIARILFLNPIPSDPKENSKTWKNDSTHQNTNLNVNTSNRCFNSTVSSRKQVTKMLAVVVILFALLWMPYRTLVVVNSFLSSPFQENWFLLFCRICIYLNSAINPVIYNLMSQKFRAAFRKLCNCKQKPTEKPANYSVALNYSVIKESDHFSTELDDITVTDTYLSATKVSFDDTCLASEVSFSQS
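Fluo-8-loaded TRHR cells; 10 s baseline, compound added, kinetic Ca2+ fluorescence read 1/s, agonist mode.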
TRHR enhancer = qHTS for Small Molecule Agonists and Allosteric Enhancers of Human TRH Receptor: Primary Screen for Enhancers | enhancement, % at 2 µM | AID 493056, 2011 | Thyrotropin-releasing hormone receptor (Homo sapiens), P34981 | TRHR cells, fluo-8 calcium fluorescence, EC20 TRH enhancement | hit rate 0.66% among 360,000; in the data active means enhancement above about 30%; further: 0% is about no effect
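Enhancer read-out: after compound pinning and an initial kinetic agonist-mode read, an EC20 of TRH (10 nM final) was injected and fluo-8 calcium signal (Ex 480/Em 530) followed at 1 s/cycle for 100 cycles in TRHR-expressing cells.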
D1 potentiator = Potentiators of Human D1 Dopamine Receptor: qHTS; HEK293 TREx D1 cells, calcium flux, dopamine EC20 potentiation; potentiation, % at 10 µM; hit rate 0.036% among 360,000; in the data active means potentiation above about 30%; further: 0% is about no effect
Starred values were filed as active, the others as inactive. Only some compounds are listed: those with a hit (about 4.6% of all), similar ones and a draw of the others. Unless noted, no stated cut-off is given here; in the data, active means activation above about 30%; inactive means the rest.

What do the screens show for `COc1ccc2oc(C(=O)OCC(=O)NCCc3ccc(S(N)(=O)=O)cc3)c(C)c2c1`?
D1 antagonist: 1; D1 agonist: 0; TRHR agonist: 0; TRHR enhancer: 6; D1 potentiator: -6

Results for N#CC1=C(Nc2ccccc2)SC=C(c2ccc(Cl)c(Cl)c2)N=C1N1CCOCC1 ?
D1 antagonist: -60*; D1 agonist: 1; TRHR agonist: 0; TRHR enhancer: -11; D1 potentiator: 4

How did CCN(CC)CC#CCC(O)(c1ccccc1)c1ccc(Br)cc1 (stereo unspecified) do in these assays?
D1 antagonist: -40*; D1 agonist: 32*; TRHR agonist: 3; TRHR enhancer: 1; D1 potentiator: -4

Results for O=C(Nc1ccccn1)NC1CCS(=O)(=O)C1 (stereo unspecified) ?
D1 antagonist: -34*; D1 agonist: 1; TRHR agonist: 0; TRHR enhancer: -3; D1 potentiator: -3

How did COc1ccc(NC(=O)Nc2ccccc2SC)cc1OC do in these assays?
D1 antagonist: -7; D1 agonist: 1; TRHR agonist: -1; TRHR enhancer: -7; D1 potentiator: -5

Results for O=C(CN1CCCN(S(=O)(=O)c2ccc(F)cc2)CC1)Nc1cccc(F)c1 ?
D1 antagonist: -2; D1 agonist: 2; TRHR agonist: -1; TRHR enhancer: -7; D1 potentiator: -12

What do the screens show for `COc1cc(C(=O)Nc2cnc(NC(=O)C(C)C)cc2C)cc(OC)c1OC`?
D1 antagonist: -47*; D1 agonist: 1; TRHR agonist: 0; TRHR enhancer: 0; D1 potentiator: -9

How did CC(C)CC(=O)NCc1nc2cccnc2n1Cc1ccccc1 do in these assays?
D1 antagonist: 10; D1 agonist: 0; TRHR agonist: 0; TRHR enhancer: 14; D1 potentiator: -6

Results for COc1cccc(N2CCN(C(=O)c3cccn3-c3nnc(N4CCCCC4)s3)CC2)c1 ?
D1 antagonist: -8; D1 agonist: 2; TRHR agonist: -1; TRHR enhancer: 7; D1 potentiator: -2

What do the screens show for `CC(=O)c1ccccc1NS(=O)(=O)c1cc2c(cc1C)NC(=O)CO2`?
D1 antagonist: -17; D1 agonist: 4; TRHR agonist: 1; TRHR enhancer: -3; D1 potentiator: 0

Results for COc1ccc(-c2nc(-c3cccc(C)c3)no2)cc1OC ?
D1 antagonist: -3; D1 agonist: 1; TRHR agonist: 0; TRHR enhancer: 2; D1 potentiator: 5

What do the screens show for `O=S(=O)(c1ccc2ccccc2c1)n1nc(-c2ccco2)nc1NCc1cccc(Cl)c1`?
D1 antagonist: -42*; D1 agonist: 11; TRHR agonist: 1; TRHR enhancer: -4; D1 potentiator: -2

How did CCNC(=O)CSc1nc(-c2ccc(F)cc2)cs1 do in these assays?
D1 antagonist: -31*; D1 agonist: 0; TRHR agonist: 0; TRHR enhancer: -2; D1 potentiator: -7

Results for Cc1ccc([N+](=O)[O-])c(OCCN2CCC(Cc3ccccc3)CC2)c1 ?
D1 antagonist: -55*; D1 agonist: 27; TRHR agonist: 3; TRHR enhancer: 4; D1 potentiator: -13

What do the screens show for `CC(C)(C)c1ccc(C(=O)NCCCN2CCN(CCCNC(=O)c3ccc(C(C)(C)C)cc3)CC2)cc1`?
D1 antagonist: -30*; D1 agonist: 24; TRHR agonist: 1; TRHR enhancer: 7; D1 potentiator: -7

Results for C=Cc1ccc(Cn2c(C)c(CNCCc3ccc(OCC)cc3)c(C(=O)O)c2C)cc1 ?
D1 antagonist: 2; D1 agonist: -2; TRHR agonist: 0; TRHR enhancer: -2; D1 potentiator: -2

How did CC(=O)Nc1ccc(NC(C)=O)s1 do in these assays?
D1 antagonist: -34*; D1 agonist: 2; TRHR agonist: 0; TRHR enhancer: 1; D1 potentiator: -5

How did CSc1ncc(C(=O)Nc2ccccc2C(F)(F)F)c(-c2ccccc2)n1 do in these assays?
D1 antagonist: 7; D1 agonist: 5; TRHR agonist: -1; TRHR enhancer: -4; D1 potentiator: 2

What do the screens show for `O=C(c1ccccc1)N1CCC2(CC1)NCCc1[nH]cnc12`?
D1 antagonist: 9; D1 agonist: 2; TRHR agonist: 1; TRHR enhancer: 1; D1 potentiator: -2

Results for COc1ccc(C(CNC(=O)c2cc(=O)[nH]c3ccccc23)N2CCCC2)cc1 (stereo unspecified) ?
D1 antagonist: -38*; D1 agonist: 5; TRHR agonist: 1; TRHR enhancer: -1; D1 potentiator: -7

How did O=C(Nc1ccc2c(c1)CCCN2C(=O)c1cccs1)c1cccc(C(F)(F)F)c1 do in these assays?
D1 antagonist: -58*; D1 agonist: 1; TRHR agonist: 0; TRHR enhancer: -4; D1 potentiator: -1

What do the screens show for `CC(C)(C)c1ccc(C(=O)NCCCNC(=O)c2ccco2)cc1`?
D1 antagonist: -3; D1 agonist: 4; TRHR agonist: 0; TRHR enhancer: 1

How did Cc1ccc(COCCN2CCN(S(=O)(=O)c3ccccc3)CCC2=O)cc1 do in these assays?
D1 antagonist: -41*; D1 agonist: 1; TRHR agonist: 0; TRHR enhancer: 1; D1 potentiator: -6

What do the screens show for `CC(NC(=O)[C@H](C)NC(=O)N1CCn2c1nc1ccccc12)c1ccccc1` (stereo partly specified)?
D1 antagonist: 2; D1 agonist: 2; TRHR agonist: -1; TRHR enhancer: 8; D1 potentiator: 2

How did O=C(/C=C/c1ccccc1Cl)N(Cc1cccs1)C1CCS(=O)(=O)C1 (stereo unspecified) do in these assays?
D1 antagonist: 14; D1 agonist: -1; TRHR agonist: 0; TRHR enhancer: 0; D1 potentiator: -6

Results for Cc1ccccc1OCC(=O)Nc1ccc2c(c1)Cc1ccccc1-2 ?
D1 antagonist: -24; D1 agonist: 6; TRHR agonist: -1; TRHR enhancer: 5; D1 potentiator: -2

What do the screens show for `CCC1CCCCN1C(=O)COC(=O)c1cc2ccccc2cc1O` (stereo unspecified)?
D1 antagonist: -32*; D1 agonist: 15; TRHR agonist: 0; TRHR enhancer: -1; D1 potentiator: -9

Source: PubChem BioAssay (National Center for Advancing Translational Sciences (NCATS))
